The list is not random: actives were taken first. Their share in the collection is about 5.5%.
Integrin act MD: activates integrin-mediated alleviation for muscular dystrophy; alpha7betagal myoblasts, beta-gal FDG fluorescence, 48 h; Potency, µM (top dose mostly 38.3 µM), most hits filed as activators; 350,000 tested, 0.064% active; further: nearly all actives have a fitted effect of over 60% in size
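alpha7betagal+/- myoblasts (passage 13, 250/well) treated 48 h at 37C with compounds at 1:260 dilution of DMSO stock. Lysed, then beta-galactosidase activity read as FDG fluorescence (ex 480/em 540) after 30 min, with pre-read for autofluorescence.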
BCR signal inh: chronic active BCR signaling inhibition; 340,000 tested, 0.05% active; Potency, µM (series often up to 46.1 µM), usual class: inhibitors; AID 493014; ABC-DLBCL IkBa-CBG/CBR reporter, luminescence ratio, 4 h; active means well fitted inhibition curve with a large enough effect in the signal ratio, with a control signal flat, not every such curve was filed as active; inconclusive means small, poorly fitted or top-dose-only effect, or effect the other way, or a change in a side signal; the % refers to the signal ratio
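Cell line TMD8 (human ABC DLBCL), stably expressing tet-inducible CBG68-IkBa fusion and CBR; IMDM/0.5% FBS; cpd up to 46 uM; dox induction, 4 h, 37C/5% CO2; dual luminescence; green/red ratio; MG132 control.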
Mito fusion act: mitochondrial division inhibition or fusion activation; S. cerevisiae fusion-defective mutant growth rescue, CellTiterGlo 48 h; Potency, µM (highest dose often 46.1 µM), actives largely listed as activators; 320,000 tested, 0.23% active; AID 485298; further: nearly all actives have a fitted effect of over 45% in size
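S. cerevisiae fusion-defective temperature-sensitive mutants (e.g. fzo1-1, mgm1-5) grown 48 h at 37C in YPEG (ethanol/glycerol non-fermentable) medium with 23 nl compound per well; growth rescue read as CellTiterGlo luminescence.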
RORg inh: ROR gamma (mouse) transcription inhibition | P51450 | Drosophila S2 Gal4-RORgamma UAS-luciferase reporter, 20 h | Potency, µM (series often up to 53.6 µM), actives largely listed as inhibitors | 310,000 tested, 5.4% active | AID 2551; further: nearly all actives have a fitted effect of over 60% in size
Target sequence (P51450 whole entry, looked up, the tested form may be a part): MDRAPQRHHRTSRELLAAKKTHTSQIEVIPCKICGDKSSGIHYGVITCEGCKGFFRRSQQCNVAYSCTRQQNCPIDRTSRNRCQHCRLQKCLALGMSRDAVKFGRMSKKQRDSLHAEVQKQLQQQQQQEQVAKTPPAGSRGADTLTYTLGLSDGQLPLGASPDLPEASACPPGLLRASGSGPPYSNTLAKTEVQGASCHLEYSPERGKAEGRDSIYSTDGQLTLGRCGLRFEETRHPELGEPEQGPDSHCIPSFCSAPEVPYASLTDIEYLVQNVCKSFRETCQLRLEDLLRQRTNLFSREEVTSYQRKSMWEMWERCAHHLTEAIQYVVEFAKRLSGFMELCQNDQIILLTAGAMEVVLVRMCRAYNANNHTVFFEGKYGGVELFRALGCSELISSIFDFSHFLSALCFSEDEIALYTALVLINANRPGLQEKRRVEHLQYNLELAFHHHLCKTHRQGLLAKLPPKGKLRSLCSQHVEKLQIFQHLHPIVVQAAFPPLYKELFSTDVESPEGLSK
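Luciferase reporter read in Schneider cells carrying Gal4-RORγ (mouse) and UAS-Photinus luciferase; cells given compound 1 h before 700 uM copper sulfate induction, then incubated 20 h at ambient temperature.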
VP16 counter: Gal4-VP16 reporter inhibition counter-screen; AID 2546; 310,000 tested, 3.5% active; Drosophila S2 Gal4-VP16 UAS-luciferase, luminescence, 20 h; Potency, µM (top dose mostly 53.6 µM), actives largely listed as inhibitors;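 further: Gal4-VP16 expression switched on by copper sulfate through the metallothionein promoter; nearly all actives have a fitted effect of over 50% in size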
uPA surface inh: cell surface uPA generation inhibition; cell surface uPA generation assay, qHTS; 330,000 tested, 0.31% active; Potency, µM (highest dose often 38.3 µM), usual class: inhibitors; AID 540303; active means well fitted inhibition curve with a large enough effect; inconclusive means small, poorly fitted or top-dose-only effect; inactive means no such curve, though single readings can be large or run the other way; tested in mouse RAW 264.7 cells; further: nearly all actives have a fitted effect of over 55% in size
Numbers stand for hits; i = inactive; ? = inconclusive; nt = no result shown; [ ] = remark or other dose. Unless noted, the call rests on the fitted dose curve; in most records, active means well fitted curve in the direction sought with a large enough effect; inconclusive means small, poorly fitted or top-dose-only effect, or another doubt; inactive means no such curve, though single readings can be large; an effect the other way counts as inactive or inconclusive.

SMILES	Integrin act MD	BCR signal inh	Mito fusion act	RORg inh	VP16 counter	uPA surface inh
CN(C)c1cc(-c2ccccc2)nc(N)n1	i	i	i	i	i	10µM
CCN(CC)CCCn1c(-c2ccccc2)nc2c(N(CCOC)CCOC)nc(C)nc21	nt	nt	nt	i	i	nt
Cc1c(C2CCN(CCc3ccccc3)CC2)noc1-c1ccc(Cl)cc1	nt	nt	nt	i	?	nt
COc1ccc(Cc2nnc(NC(=O)c3c(-c4ccccc4)noc3C)s2)cc1	i	i	i	15.8µM	?	i
CCOc1ccccc1N(C)C(=O)CCS(=O)(=O)c1ccc2c(c1)NC(=O)C(C)S2 (stereo not given)	i	i	i	i	i	i
O=C(C1=C[C@H](c2ccc3c(c2)OCO3)C[C@H](OCc2ccc(CO)cc2)O1)N1CCCCCCC1	i	i	i	14µM	i	i
CCOc1ccc(CN2CCNC(=O)C2CC(=O)NCCc2ccccn2)cc1 (stereo not given)	i	i	i	i	i	i
Cc1ccc(/C=N/NC(=O)c2nnn(-c3nonc3N)c2CNc2ccccc2)cc1	i	i	i	i	i	i
C/C(=N\NC(=O)CCc1ccccc1)C1C(=O)c2ccccc2C1=O	i	?	i	0.56µM	2µM	i
Cn1c(=NC(=O)COc2ccccc2)sc2cccc(F)c21	i	?	i	i	?	i
Cc1cc(C)n(-c2nc(-n3nc(C)cc3C)c3c4c(sc3n2)COC(C)(C)C4)n1	nt	?	i	3.5µM	13µM	nt
CC(C)S(=O)(=O)c1csc(C(=O)NN)c1Cl	i	i	i	10µM	i	i
Cc1ncc([N+](=O)[O-])n1CC(=O)Nc1ccc(F)cc1	i	i	i	i	i	i
CCC1=C2CC[C@H]3C(=O)N(c4ccccc4)C(=O)[C@H]3[C@H]2[C@@]2(Cc3ccccc3)C(=NCc3ccccc3)OC(=O)N2C1=O	nt	nt	nt	i	i	nt
COc1ccccc1-c1n[nH]c(=S)n1-c1ccccc1	i	?	i	11µM	?	i
Cc1onc(C(=O)N2CCN(C(c3ccccc3)c3ccccc3)CC2)c1[N+](=O)[O-]	i	i	i	i	i	10µM
Oc1ccccc1/C=N/Nc1ccnc(SCc2ccccc2)n1	i	?	i	0.355µM	0.316µM	i
COCCNC(=O)/C(C#N)=C\c1ccc(CNC(=O)C(=O)Nc2ccc(C)c(C)c2)o1	i	?	i	i	i	i
CC(C)[C@H](NC(=O)OC(C)(C)C)c1nnc(SCC(=O)Nc2ccc(Br)cc2)o1	i	i	i	2.5µM	32µM	i
CCC1CCCCN1C(=O)CSc1nc(N)cc(N)n1 (stereo not given)	i	i	i	i	i	i
O=C(CN1C(=O)C2CCCCC2C1=O)Nc1nc(-c2ccccn2)cs1 (stereo not given)	i	?	i	?	i	i
CCCC[C@@H]1CNC(=S)N1CCc1cccc(F)c1	i	i	i	1.4µM	4µM	i
COC(=O)c1ccc(NN=Nc2ccc(C)cc2)cc1	i	i	i	i	i	i
COc1ccc(C)cc1NC(=S)NC(C)c1ccc(OC)c(OC)c1 (stereo not given)	i	i	i	2.82µM	10µM	i
CCC(=O)OC1C(N(C)C)CC(C)O[C@H]1O[C@H]1[C@H](C)[C@@H](O[C@H]2CC(OC)[C@@H](O)C(C)O2)[C@H](C)C(=O)O[C@@H](CC)[C@](C)(O)[C@@H](O)[C@H](C)C(=O)[C@@H](C)C[C@]1(C)O (stereo not given in full)	nt	nt	nt	i	i	nt
SMILES	Integrin act MD	BCR signal inh	Mito fusion act	RORg inh	VP16 counter	uPA surface inh
CC1CCN(CCCNC(=O)c2ccc3c(=O)n(Cc4ccc(Cl)cc4)c(=S)[nH]c3c2)CC1	i	i	i	13µM	20µM	i
CSCc1nnc(NC(=O)c2ccc(S(=O)(=O)N(CC(C)C)CC(C)C)cc2)o1	nt	?	i	0.28µM	0.63µM	nt
C/C(Cl)=C\Cn1c(NCCc2ccccc2)nc2c1c(=O)n(C)c(=O)n2C	i	i	i	7.1µM	3.5µM	i
CC(/C=C/c1ccccc1)=N\NC(=O)CCc1ccccc1	i	i	i	i	i	i
O=C(Oc1ccccc1)N1CCC2(CCCN(c3ccccn3)C2)CC1	nt	nt	nt	i	i	nt
COC(=O)COc1ccc2c(=O)c(-c3ccccc3)coc2c1	i	i	i	i	i	i
N=C(N)c1ccc(OCCCCCOc2ccc(C(=N)N)cc2)cc1 (tested in a mixture with another compound)	nt	nt	2.3µM	nt	nt	nt
COc1ccc(CN=C2NN=C(c3ccc(Cl)cc3)CS2)cc1	i	?	i	?	i	i
Cn1cccc1/C=N\NC(=O)c1cncc(Br)c1	i	?	i	13µM	?	i
CC1(C)Oc2cc3c(cc2O1)OC(C)(C)O3	nt	nt	nt	i[10 µM]	i[10 µM]	nt
CCc1nnc(NC(=O)c2cccc(C(=O)Nc3nnc(CC)s3)n2)s1	i	?	i	0.0178µM	0.178µM	i
CN(C)CCCN(C(=O)COc1ccc(Cl)cc1)c1nc2cc3c(cc2s1)OCO3	?	i	i	11µM	?	i
Cc1ccc(OCCn2cc(C(=S)N3CCCC3)c3ccccc32)cc1C	i	i	i	6.31µM	i[0.365 µM]	i
Cn1cccc1/C=C1\SC(=Nc2ccccc2)NC1=O	i	?	i	i	i	1.4µM
CCC1(C)Cc2c(sc(NC(=S)NC(=O)c3ccccc3)c2C#N)CO1 (stereo not given)	i	i	i	?	?	i
Cc1ccc(S(=O)(=O)N2CCCCC2CCNC(=O)C(=O)NCCc2ccco2)cc1 (stereo not given)	i	i	i	nt	nt	1µM
Cn1nccc1C(=O)N/N=C/c1c(O)ccc2ccccc12	i	i	i	3.2µM	2.8µM	?
CCn1c(-c2ccc(OC)c(OC)c2)n[nH]c1=S	i	i	i	11.2µM	i	i
CCCCNC(=S)Nc1ccc(C(F)(F)F)cc1	i	i	i	4.5µM	13µM	i
Cc1ccccc1NCc1ccc(O)c2ncccc12	i	i	i	11.2µM	11.2µM	i
COCCNC(=O)CN(CCc1ccccc1)S(=O)(=O)c1ccc(Br)cc1	i	i	i	i	i	i
COC(=O)c1ccc(NC(=O)CSc2nc(=O)[nH]c3c2CCCC3)cc1	nt	i	nt	nt	nt	nt
COc1ccc(C(=O)NC(=S)N2CCCCC2)cc1	i	i	i	i	i	i
COc1ccc(-c2cn(-c3ccc(C)cc3C)c(=S)[nH]2)cc1OC	i	?	i	?	?	i
O=C(NC(=S)Nc1cccc(F)c1)c1cccc([N+](=O)[O-])c1	i	?	i	1.6µM	6.3µM	i
CCNc1nc2c(c(=O)[nH]c(=O)n2C)n1CCCc1ccccc1	i	i	i	i	i	i
COc1cc(/C=C(\C#N)C(=O)N2CCc3ccccc32)ccc1O	?	?	i	i	i	i
COc1ccccc1N1C(=O)CC(Sc2nc(C)cc(C)n2)C1=O (stereo not given)	i	?	i	11µM	i	i
N#C/C(=C(/O)COC(=O)CSc1ccc2ccccc2c1)c1nc2ccccc2[nH]1	i	i	i	7.1µM	14µM	?
Cc1cccc(C)c1Nc1oc(-c2ccccc2)nc1-c1cccc2ccccc12	nt	nt	nt	i	i	nt

Screening data (PubChem)
